These results are taken from PubChem BioAssay (NCATS).

Records with an inconclusive call do not appear. Unmarked numbers belong to inactive results. Active and inactive are the calls of the source. The call rests on the fitted dose curve; in most records, active means well fitted curve in the direction sought with a large enough effect; inconclusive means small, poorly fitted or top-dose-only effect, or another doubt; inactive means no such curve, though single readings can be large; an effect the other way counts as inactive or inconclusive.

In one experiment the test system is TAB109. In words: qHTS profiling for inhibitors of Plasmodium falciparum proliferation (AID 504749). Further: nearly all actives have a fitted effect of over 60% in size. Further: potency means the concentration at half of the fitted maximal effect. Conditions: P. falciparum in erythrocytes, SYBR Green DNA, 72 h; series mostly up to 28.7 µM. An outline of the steps: (§1)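 Readout was DNA-dye fluorescence from lysed cultures, ex 485/em 535 nm. Parasitized red cells had grown 72 h with compound; data scaled between 0.29 uM artemisinin and DMSO wells and corrected using vehicle-only plates.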

For the next experiment, the system named is TAB113. Described as above. Conditions: P. falciparum in erythrocytes, SYBR Green DNA, 72 h; series mostly up to 28.7 µM. An outline of the steps:
as §1

The next experiment concerns CRL-7250. In words: Cytotoxic Profiling of Annotated Libraries Using Quantitative High-Throughput Screening (AID 1296008). Further: nearly all actives have a fitted effect of over 60% in size. On max response: on the % scale 0 is the no-effect control and ±100 the full control effect. Conditions: Five cell lines viability, CellTiter-Glo ATP luminescence, 48-72 h; max response: stronger effect = lower value. The gist of the method: (§2)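 Cells exposed to compounds for 48 or 72 hr at 37 degrees Celsius. Viability read as ATP-coupled luminescence with CellTiter-Glo after 10 min at room temperature.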

For another experiment, the system named is HEK293. The description is as above. To be noted: Five cell lines viability, CellTiter-Glo ATP luminescence, 48-72 h; max response: stronger effect = lower value. The gist of the method:
as §2

Another experiment concerns HaCat. Described as above. To be noted: Five cell lines viability, CellTiter-Glo ATP luminescence, 48-72 h; max response: stronger effect = lower value. An outline of the steps:
as §2

Another experiment relates to KB-3-1. The experiment is described as above. Conditions: Five cell lines viability, CellTiter-Glo ATP luminescence, 48-72 h; max response: stronger effect = lower value. The gist of the method: as §2
In the next experiment the test system is NIH3T3. The description is as above. Conditions: Five cell lines viability, CellTiter-Glo ATP luminescence, 48-72 h; max response: stronger effect = lower value. An outline of the steps:
as §2

In another experiment the test system is MCC-13. In words: qHTS assay to identify novel small-molecules to repurpose for Merkel cell carcinoma treatment (AID 1296009). Further: on the % scale 0 is the no-effect control and ±100 the full control effect; nearly all actives have a fitted effect of over 60% in size. To be noted: MCC and control cell lines, CellTiter-Glo viability, 72 h; series mostly up to 46 µM. An outline of the steps:
(§3)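 Cells were incubated with compound for 72 hr at 37 degree celsius before CellTiter-Glo addition. Luminescence was normalized with no-cell wells as full cytotoxicity and DMSO as baseline.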

For a further experiment, the system named is MCC-26. Described as above. Conditions: MCC and control cell lines, CellTiter-Glo viability, 72 h; series mostly up to 46 µM. The gist of the method:
as §3

The next experiment concerns MKL-1. The experiment is described as above. Conditions: MCC and control cell lines, CellTiter-Glo viability, 72 h; series mostly up to 46 µM. An outline of the steps: as §3
The subject of the next experiment is MKL-2. The experiment is described as above. Conditions: MCC and control cell lines, CellTiter-Glo viability, 72 h; series mostly up to 46 µM. The gist of the method: as §3
Another experiment concerns UISO. The description is as above. To be noted: MCC and control cell lines, CellTiter-Glo viability, 72 h; series mostly up to 46 µM. The gist of the method:
as §3

The test system of the next experiment is WaGa. The experiment is described as above. Conditions: MCC and control cell lines, CellTiter-Glo viability, 72 h; series mostly up to 46 µM. An outline of the steps:
as §3

For the next experiment, the system named is C33A. In words: Primary qHTS to identify gynecologic anti-cancer compounds using libraries of approved drugs and bioactive compounds (AID 1345084). Further: on the % scale 0 is the no-effect control and ±100 the full control effect; nearly all actives have a fitted effect of over 55% in size. Conditions: Gynecologic cancer cell panel viability, ATPlite luminescence, 48 h; series mostly up to 57.5 µM. The gist of the method:
(§4)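 Measured: luminescence after ATPlite addition (15 min, RT). Exposure: 48 h, 37 C, 5% CO2.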

Another experiment relates to TAB165. In words: qHTS profiling for inhibitors of Plasmodium falciparum proliferation (AID 504749). Further: nearly all actives have a fitted effect of over 60% in size. Further: potency means the concentration at half of the fitted maximal effect. To be noted: P. falciparum in erythrocytes, SYBR Green DNA, 72 h; series mostly up to 28.7 µM. The gist of the method: as §1
Another experiment deals with W2. The description is as above. To be noted: P. falciparum in erythrocytes, SYBR Green DNA, 72 h; series mostly up to 28.7 µM. An outline of the steps:
as §1

The next experiment concerns CAOV3. In words: Primary qHTS to identify gynecologic anti-cancer compounds using libraries of approved drugs and bioactive compounds (AID 1345084). Further: on the % scale 0 is the no-effect control and ±100 the full control effect; nearly all actives have a fitted effect of over 55% in size. To be noted: Gynecologic cancer cell panel viability, ATPlite luminescence, 48 h; series mostly up to 57.5 µM. The gist of the method:
as §4

Regarding `COc1cc(N)c(Cl)cc1C(=O)NC1CCN(Cc2ccccc2)CC1`, the Potency entry in the experiment on TAB109, with TAB113, with MCC-13, in the experiment on MCC-26, with MKL-1 and in the experiment with MKL-2 was “inactive” throughout. Further, the Potency result in the experiment with UISO, in the experiment with WaGa and in the experiment on C33A was “inactive” throughout. The compound was called inactive in the experiment on CRL-7250. Moreover, the max response in the experiment with HEK293 is -8.36%; in the experiment with HaCat, 1.83%; with KB-3-1, 3.83%; with NIH3T3, -4.33%.
On to `Cn1c(=O)c2[nH]c(Br)nc2n(C)c1=O`, for which the Potency entry with TAB113, with TAB165, in the experiment with W2, with MCC-13, in the experiment with MCC-26 and with MKL-1 was “inactive” each time. Also, the Potency result in the experiment on MKL-2, with UISO, with WaGa, in the experiment with C33A and in the experiment on CAOV3 was “inactive” in each case. Further, the outcome in the experiment with CRL-7250 was inactive. In addition, the max response was -7.38% in the experiment with HEK293, -0.598% in the experiment on HaCat, -9.6% with KB-3-1 and -3.31% in the experiment on NIH3T3.
On to `CCOC(=O)c1ccc(N)cc1`, for which the Potency entry in the experiment with TAB109, in the experiment with TAB113, in the experiment with TAB165, with W2, in the experiment on MCC-13 and in the experiment on MCC-26 was “inactive” in each case. The Potency result in the experiment on MKL-1, in the experiment with MKL-2, in the experiment with UISO, in the experiment on WaGa, in the experiment on C33A and with CAOV3 was “inactive” each time. Also, the max response with CRL-7250 is -8.72%; with HEK293, -24%; in the experiment on HaCat, -25.3%; in the experiment with KB-3-1 it was 1.36%; in the experiment on NIH3T3, -0.465%.
Take `COc1ccc(C(=O)c2ccccc2O)c(O)c1`: the Potency result in the experiment with TAB109, in the experiment on TAB113, in the experiment on MCC-13, with MCC-26, with MKL-1 and with MKL-2 was “inactive” throughout. The Potency result with UISO, in the experiment with WaGa and in the experiment on C33A was “inactive” throughout. Moreover, in the experiment with CRL-7250, the compound was called inactive. For the same compound, the max response in the experiment on HEK293 was -10.9%; with HaCat, 4.59%; in the experiment on KB-3-1 it was -2.05%; in the experiment on NIH3T3 it was 1.03%.
Turning to `CCOc1ccc(NC(C)=O)cc1`, the Potency result with TAB109, with TAB113, in the experiment with TAB165, in the experiment with W2, in the experiment on MCC-13 and with MCC-26 was “inactive” in each case. Besides, the Potency result in the experiment with MKL-1, with MKL-2, in the experiment with UISO, with WaGa, in the experiment on C33A and in the experiment on CAOV3 was “inactive” throughout. In addition, the max response is -21.4% in the experiment on CRL-7250; -5.15% in the experiment on HEK293; -1.35% in the experiment with HaCat; 8.88% with KB-3-1; -7.54% in the experiment with NIH3T3.
`O=C(O)c1ccc(S(=O)(=O)N(Cl)Cl)cc1`: the Potency result in the experiment on TAB109, with TAB113, with TAB165, with W2, in the experiment with MCC-13 and in the experiment on MCC-26 was “inactive” throughout. In addition, the Potency result in the experiment with MKL-1, in the experiment on MKL-2, in the experiment on UISO, in the experiment with WaGa, with C33A and in the experiment with CAOV3 was “inactive” each time. The max response in the experiment with CRL-7250 was 3.6%; with HEK293, 3.96%; in the experiment on HaCat, -0.853%; in the experiment with KB-3-1, -9.69%; in the experiment on NIH3T3, -3.94%.
For `OC1C(O)C(O)C(O)C(O)C1O` (stereo not given), the Potency entry with TAB109, in the experiment with TAB113, in the experiment with TAB165, in the experiment with W2, with MCC-13 and with MCC-26 was “inactive” throughout. For the same compound, the Potency result in the experiment with MKL-1, with MKL-2, in the experiment on UISO, in the experiment on WaGa, with C33A and with CAOV3 was “inactive” throughout. The result in the experiment on CRL-7250 was inactive. Besides, the max response in the experiment on HEK293 was 2.94%; in the experiment on HaCat it was 2.27%; in the experiment with KB-3-1, -8.66%; in the experiment on NIH3T3 it was -6.2%.
As for `Cc1c(-c2ccccc2)oc2c(C(=O)OCCN3CCCCC3)cccc2c1=O`, the Potency result in the experiment on TAB109, with TAB113, in the experiment with TAB165, in the experiment with W2, in the experiment with MCC-13 and in the experiment on MCC-26 was “inactive” throughout. In addition, the Potency result in the experiment on MKL-1, in the experiment on MKL-2, in the experiment on UISO, in the experiment with WaGa, with C33A and in the experiment with CAOV3 was “inactive” throughout. For the same compound, the max response in the experiment on CRL-7250 is -1.78%; in the experiment on HEK293, -20.2%; in the experiment on HaCat, 3.56%; in the experiment on KB-3-1 it was -3.83%; in the experiment on NIH3T3, 3.38%.
As to `Clc1cccc(C(c2ccc3nc[nH]c3c2)n2ccnc2)c1` (stereo not given), in the experiment with TAB165, the Potency is 7.94 µM (active). The max response with CRL-7250 is -3.34%; in the experiment with HEK293 it was 1.25%; with HaCat it was -3.24%; in the experiment on KB-3-1, 11.8%; with NIH3T3, -0.487%. Moreover, the Potency result with MCC-13, in the experiment with MCC-26, in the experiment on MKL-1, in the experiment on MKL-2, with UISO and in the experiment on WaGa was “inactive” throughout. For the same compound, the Potency result in the experiment with C33A and in the experiment with CAOV3 was “inactive” each time.
For `CCCCC(CC)COC(=O)c1ccc(N(C)C)cc1` (stereo not given), the Potency result in the experiment on TAB109, in the experiment with TAB113, in the experiment with TAB165, with W2, with MCC-13 and with MCC-26 was “inactive” in each case. Besides, the Potency result with MKL-1, in the experiment with MKL-2, with UISO, in the experiment on WaGa, in the experiment with C33A and in the experiment with CAOV3 was “inactive” in each case. In the experiment on CRL-7250, the call was inactive. For the same compound, the max response was -4.34% with HEK293, -11.9% with HaCat, 0.633% in the experiment with KB-3-1 and 4.63% in the experiment on NIH3T3.
With `O=C(O)CCc1nc2ccccc2[nH]1`, the Potency entry in the experiment on TAB109, in the experiment on MCC-13, in the experiment with MCC-26, in the experiment on MKL-1, in the experiment with MKL-2 and with UISO was “inactive” each time. For the same compound, the Potency entry in the experiment on WaGa, in the experiment with C33A and in the experiment with CAOV3 was “inactive” in each case. Moreover, the Potency with TAB165 was 7.94 µM (active). Further, the max response in the experiment on CRL-7250 was -5.04%; with HEK293, -3.96%; in the experiment with HaCat it was -3%; in the experiment on KB-3-1 it was -8.67%; with NIH3T3, -8.19%.
`Cc1ccccc1OCC(O)CO` (stereo not given): the Potency entry in the experiment with TAB109, with TAB113, in the experiment with TAB165, in the experiment with W2, in the experiment with MCC-13 and in the experiment on MCC-26 was “inactive” each time. The Potency entry with MKL-1, in the experiment with MKL-2, in the experiment with UISO, with WaGa, with C33A and with CAOV3 was “inactive” throughout. In the experiment with CRL-7250, the call was inactive. Further, the max response in the experiment with HEK293 is -6.66%; in the experiment on HaCat, 0.0907%; with KB-3-1, 1.58%; in the experiment on NIH3T3, -27.4%.
As for `O=[N+]([O-])c1cccc(S(=O)(=O)NCCNS(=O)(=O)c2cccc([N+](=O)[O-])c2)c1`, the Potency entry with TAB113, in the experiment with MCC-13, in the experiment on MCC-26, with MKL-1, with MKL-2 and in the experiment with UISO was “inactive” throughout. In addition, the Potency entry with WaGa and with C33A was “inactive” in each case. In addition, the compound was classed as inactive with CRL-7250. Besides, the max response with HEK293 was -16%; with HaCat, 0.408%; in the experiment on KB-3-1 it was 2.2%; with NIH3T3 it was -4.18%.
